Results from PubChem BioAssay AID1209 (Sanford-Burnham Center for Chemical Genomics, 2008).
In all, about 190,000 compounds went through this assay and about 810 (0.43%) were called active. Rule as the data show it: active = inhibition above about 50%; inactive = the rest. Only a selection was taken, and actives are over-represented in it overall.

These compounds were tested against Mannose-6-phosphate isomerase (Homo sapiens) (UniProt P34949) (assay: MPI enzyme activity inhibition – biochemical, fluorescence intensity, coupled assay, primary screen (AID 1209;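 also: plate controls were DMSO vehicle for no effect and wells lacking substrate for full effect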)). Details: purified PMI enzyme, at 20 µM, stronger effect = higher value.
Mannose-6-phosphate isomerase (Homo sapiens), sequence (P34949 whole entry, looked up): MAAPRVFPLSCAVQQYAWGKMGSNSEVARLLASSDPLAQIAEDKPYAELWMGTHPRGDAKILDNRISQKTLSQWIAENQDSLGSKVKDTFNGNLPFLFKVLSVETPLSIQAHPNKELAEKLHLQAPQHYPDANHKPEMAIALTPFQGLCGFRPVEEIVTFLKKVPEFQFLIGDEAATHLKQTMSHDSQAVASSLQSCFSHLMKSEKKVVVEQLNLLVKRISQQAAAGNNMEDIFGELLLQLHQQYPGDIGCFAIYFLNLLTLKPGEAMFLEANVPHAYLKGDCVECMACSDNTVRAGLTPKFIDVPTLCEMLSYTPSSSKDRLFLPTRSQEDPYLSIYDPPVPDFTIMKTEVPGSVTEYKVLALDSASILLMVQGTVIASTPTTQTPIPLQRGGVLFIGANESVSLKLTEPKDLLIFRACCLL
For CC1=CC(=O)c2ccccc2C1=O, the inhibition was -57.7% (inactive). In the case of CCOC(=O)N1CCC(n2c(SCC(=O)NCCC3=CCCCC3)nc3ccccc3c2=O)CC1, the inhibition is reported as 8.6% (inactive). In the case of COC(=O)c1ccc(C(=O)OC)c(NC(=O)C(C)(C)C)c1, the inhibition is reported as -4.3% (inactive). With O=c1[nH]c(=S)[nH]c2sccc12 the inhibition was -13.4% (inactive). In the case of CC1(C)CC2(CC(c3ccccc3)Oc3cc(O)ccc32)NC(=O)N1 (stereo unspecified), the inhibition is reported as 2.6% (inactive). For O=[N+]([O-])c1cccc(N=Cc2sc3ccccc3c2O)c1, the inhibition was 13.3% (inactive). For O=C(Nc1cc(S(=O)(=O)N2CCOCC2)ccc1O)c1ccc2c(c1)S(=O)(=O)c1ccccc1C2=O, the inhibition was 46.3% (inactive). CC(C)N=c1scc(-c2cccs2)n1/N=C/c1ccc(O)c(O)c1O was tested, and the inhibition was 75.9% (active). COCc1ccc(O)c2ncccc12 was tested, and the inhibition was 23.7% (inactive). With C#CCOCCOCCOCCNc1nc(N2CCN(C(=O)[C@H]([C@@H](C)CC)n3cc(CCCN=C(N)N)nn3)CC2)nc(N2CCN(C(=O)[C@H](C)n3cc(CCCN=C(N)N)nn3)CC2)n1 the inhibition was -22.8% (inactive). For CCCCCCn1c(=O)[nH]c2nc3cc(N)c(C)cc3nc2c1=O, the inhibition was 35.2% (inactive). For N#CCc1c(C#N)c(N)nc(N2CCCC(O)C2)c1C#N (stereo unspecified), the inhibition was 10% (inactive). With N#CC1=C2SCN(Cc3ccccc3)CN2C(=O)CC1c1cccs1 (stereo unspecified) the inhibition was 40.2% (inactive). For OC1(c2ccc3ccccc3c2)CCN(Cc2ccccc2)C1 (stereo unspecified), the inhibition was -11.8% (inactive). CCCC(=O)N(c1ccc2oc(=O)sc2c1)S(=O)(=O)c1cccs1 was tested, and the inhibition was 3.6% (inactive). In the case of COc1cc(C)c(NC(c2ccccc2)c2ccccc2)cc1OC, the inhibition is reported as 16.1% (inactive). In the case of CNC(=O)c1ccccc1F, the inhibition is reported as 6.4% (inactive). CCOC(=O)c1c(C)oc2c1c(C(c1ccccc1)N1CCOCC1)c(O)c1ccccc12 (stereo unspecified) was tested, and the inhibition was 37% (inactive). For COc1ccc(S(=O)(=O)/N=C2/C=CC(=O)C(C)=C2C)cc1, the inhibition was 14.5% (inactive). In the case of Cc1ccc(NC(=O)CN(C)C(=O)COc2cccc3cccnc23)cc1, the inhibition is reported as 73% (active). For COc1ccc(S(=O)(=O)N2CCN(Cc3ccc(Cl)cc3)CC2)cc1, the inhibition was 14.7% (inactive). For COc1ccc(-n2c(CN3CCC(C)CC3)nc3ccc([N+](=O)[O-])cc3c2=O)c(OC)c1, the inhibition was 2.1% (inactive). For S=C(NCC1CCCO1)Nc1cccc(Cl)c1 (stereo unspecified), the inhibition was -4.4% (inactive). With COc1ccccc1N1CCN(C(=O)c2ccc(CSc3ccccc3)cc2)CC1 the inhibition was -1.4% (inactive). In the case of CCCCN(C(=O)c1ccc(NC(=O)C(C)C)cc1)c1ccccc1, the inhibition is reported as 8.2% (inactive). With Cc1c(NC(=O)c2ccc(C(C)(C)C)cc2)cccc1[N+](=O)[O-] the inhibition was 7.4% (inactive). For O=C(CSc1nc2[nH]ncc2c(=O)n1-c1ccccc1)NCc1cccs1, the inhibition was -10.6% (inactive). For CC(C)N(CC#CC(O)(c1ccccc1)c1ccccc1)CCO, the inhibition was -9.6% (inactive). In the case of Cn1c(=O)c(=O)n(C)c2cc(S(=O)(=O)N3CCC(Cc4ccccc4)CC3)ccc21, the inhibition is reported as 0.3% (inactive). With CN(C)c1cc(N/N=C/c2ccc(Cl)cc2)nc(N(C)C)n1 the inhibition was 67.4% (active). With O=C(Nn1cnnc1)C1CCCN1S(=O)(=O)c1ccc(F)cc1 (stereo unspecified) the inhibition was -3.3% (inactive). For CCn1c(SCC(=O)c2ccc(CNC(C)=O)o2)nnc1-c1cccs1, the inhibition was -9% (inactive). CN1C(=S)SC(N(O)C(=O)Nc2cccc3ccccc23)C1(C)C (stereo unspecified) was tested, and the inhibition was 37.9% (inactive). In the case of CC(C)(C)C1CCC(=NNC(=O)c2ccccc2-n2cccc2)CC1 (stereo unspecified), the inhibition is reported as 21% (inactive). CCN(CCNC(=O)C1CCN(S(=O)(=O)c2cccc3cccnc23)CC1)c1ccccc1 was tested, and the inhibition was 8.4% (inactive). With Cc1ccc(Nc2c([N+](=O)[O-])c(=O)n(C)c3ccccc23)cc1 the inhibition was 3.9% (inactive). For Cc1cc(C(=O)NNC(=S)Nc2ccccc2C)cs1, the inhibition was 70.7% (active). With Cc1cc2ccccc2n1CCNC(=O)c1ccccc1 the inhibition was -10.2% (inactive). With Cc1cc(C)c(S(=O)(=O)/N=C2/C=C(Sc3ncn[nH]3)C(=O)c3ccccc32)cc1C the inhibition was 98.1% (active). In the case of Oc1c(Cl)cc(Cl)c2c1NCCC2, the inhibition is reported as 61.2% (active). With COc1ccc(N=C2C(=O)Nc3ccccc32)cc1 the inhibition was 12.5% (inactive). For COc1cccc(Nc2nc(CC(C)=O)ns2)c1, the inhibition was -2% (inactive). For O=S1(=O)N=C(Nc2nncs2)c2ccccc21, the inhibition was 23.3% (inactive). For S=C(Nc1ccccc1)N1CCN(C(=S)c2ccccc2)CC1, the inhibition was 13.6% (inactive). In the case of COc1ccc(OCc2n[nH]c(=S)n2N)cc1, the inhibition is reported as 80.7% (active). In the case of Cc1ccc(P(=O)(CO)c2ccc(C)cc2)cc1, the inhibition is reported as -12% (inactive). In the case of CN(C)S(=O)(=O)c1cccc(NC(=O)c2cc(-c3cccs3)nn2-c2ccccc2)c1, the inhibition is reported as 2.9% (inactive). COc1ccc(OC)c(-c2oc3ccccc3c(=O)c2O)c1 was tested, and the inhibition was -5.6% (inactive). CCN(C(=O)CSc1nnc(Cn2nnc3ccccc32)o1)c1nc(C)cs1 was tested, and the inhibition was 9.1% (inactive). For Oc1cccc(NC(=S)Nc2ccc(SC(F)F)cc2)c1, the inhibition was 18.1% (inactive). For COc1ccc(Cc2noc(-c3ccc(OC)c(OC)c3)n2)cc1OC, the inhibition was 1.8% (inactive). In the case of CN(C)S(=O)(=O)N1CCC(CO)(Cc2cccc(C(F)(F)F)c2)CC1, the inhibition is reported as 3% (inactive). In the case of O=C1CCCN2N=C(SCC(=O)Nc3nccs3)SC2=N1, the inhibition is reported as -3.6% (inactive). With COc1ccc(OC)c(N=C(N)N=C(N)N)c1 the inhibition was 2.9% (inactive). With C/C(=N\NC(=O)c1nn(C)c(C)c1Br)c1cccc(NC(=O)c2ccc(F)cc2)c1 the inhibition was 50.8% (active). With O=C(Nc1cc(N2CCOCC2)ncn1)NC1(C(F)(F)F)Oc2ccc(Cl)cc2O1 (stereo unspecified) the inhibition was 74.1% (active). With COc1cccc(-c2nnc(NC(=O)Cc3cccs3)s2)c1 the inhibition was -3% (inactive). In the case of Cc1nc(NC(=O)c2ccccc2)sc1-c1csc(Nc2ccc(Cl)cc2)n1, the inhibition is reported as 53.1% (active). For N#Cc1c(NC(=O)CSc2n[nH]c(Cc3ccccc3)n2)oc(-c2ccccc2)c1-c1ccccc1, the inhibition was -1.5% (inactive). In the case of CCC(C)/C(C)=N/NC(=O)c1ccc(COc2ccc(Cl)c(C)c2)cc1 (stereo unspecified), the inhibition is reported as 13.9% (inactive). O=C(C1CCN(Cc2ccccc2)CC1)N1CCCC1 was tested, and the inhibition was -5.2% (inactive). With CCOC(=O)c1sc(N)c(C(=O)Nc2ccccc2OC)c1C the inhibition was 60.2% (active). For CCC(c1c(C)n(C)n(-c2ccccc2)c1=O)c1c(C)n(C)n(-c2ccccc2)c1=O, the inhibition was -4.4% (inactive). Oc1cccc(/C=N/N(Cc2ccccc2)c2ccccc2)c1 was tested, and the inhibition was 10% (inactive). Cc1ccc(C2CC(=O)N3CN(Cc4ccco4)CSC3=C2C#N)cc1 (stereo unspecified) was tested, and the inhibition was 29.7% (inactive). CCc1ccc(C(=O)COC(=O)c2n[nH]c3ccccc23)cc1 was tested, and the inhibition was -0.2% (inactive). CCOC(=O)c1c(-c2ccc(F)cc2)cn2ccccc12 was tested, and the inhibition was 4.3% (inactive). For COc1ccc2c(c1)-c1nc(NC(=O)c3cccs3)sc1CC2, the inhibition was 26.3% (inactive). CC(C)OC(=O)c1cccc(C(=O)Oc2ccccc2)n1 was tested, and the inhibition was -3.1% (inactive). In the case of NS(=O)(=O)c1ccc(CCNC(=O)CSc2ncnc3ccccc23)cc1, the inhibition is reported as 7.5% (inactive). For c1ccc2sc(NCC3CCCO3)nc2c1 (stereo unspecified), the inhibition was -11.7% (inactive). In the case of S=C(c1ccc(-c2cc(Cl)ccc2Cl)o1)N1CCOCC1, the inhibition is reported as 11.6% (inactive). With CC(C)C(=O)NCCc1nc2ccccc2n1CCOc1ccccc1 the inhibition was -1.6% (inactive). For CNS(=O)(=O)c1cnccc1N1CCN(C)CC1, the inhibition was 9.4% (inactive). CCCn1c(NCc2ccccc2NS(=O)(=O)c2ccc(C)cc2)nc2ccccc21 was tested, and the inhibition was 27.9% (inactive). With Cc1nc(SCC(=O)c2ccccc2)n[nH]1 the inhibition was 65.9% (active). For O=C(Nc1ccc(Br)cc1)c1ccccc1CC[N+](=O)[O-], the inhibition was 17.3% (inactive). With O=c1[nH]c(=S)[nH]c2[nH]c(=S)[nH]c12 the inhibition was 67.9% (active). O=C1NC(=O)C(Nc2cccc3ccccc23)S1 (stereo unspecified) was tested, and the inhibition was -0.5% (inactive). Cn1cc2cc(NC(N)=S)ccc2n1 was tested, and the inhibition was 1.7% (inactive). CCC(OC(=O)c1cccs1)C(=O)NC1CCCCC1 (stereo unspecified) was tested, and the inhibition was 3.4% (inactive). C=CCn1c(SCC(=O)Nc2nc(C)cs2)nnc1C(NC(=O)c1ccccc1)C(C)C (stereo unspecified) was tested, and the inhibition was 5.4% (inactive). In the case of CCc1cc2c(C)cc(C)cc2nc1SCC(=O)Nc1cc(C)on1, the inhibition is reported as 2.3% (inactive). In the case of CCc1ccc(C(=O)COC(=O)c2nn(C)c(=O)c3ccccc23)cc1, the inhibition is reported as -3.7% (inactive). For O=C(NNc1ccccn1)C(c1ccccc1)c1ccccc1, the inhibition was 50.2% (active). O=C(CSc1ncn[nH]1)Nc1ccc(Br)cc1F was tested, and the inhibition was 6% (inactive). CCN(CC)c1ccc(NC(=O)COc2ccccc2C)cc1S(=O)(=O)Nc1ccccc1OC was tested, and the inhibition was 38.9% (inactive). COc1ccc(CC(=O)OCC(=O)Nc2cccnc2Cl)cc1OC was tested, and the inhibition was -1.9% (inactive). CCOC(=O)CSc1nc2sccc2c(=O)[nH]1 was tested, and the inhibition was 2.3% (inactive). COc1ccc2c(c1)Cc1sc(NC(=O)c3ccccc3)nc1-2 was tested, and the inhibition was 3.2% (inactive). In the case of Oc1ccc(-c2csc(Nc3ncccn3)n2)cc1O, the inhibition is reported as 58% (active). For COc1ccc(C2NC(=O)NC3=C2CCc2ccccc23)cc1 (stereo unspecified), the inhibition was 70.7% (active). With CC1CCc2c(sc(NC(=O)COC(=O)c3ccc(O)cc3)c2C#N)C1 (stereo unspecified) the inhibition was 2.3% (inactive). In the case of COC(=O)c1[nH]c2ccccc2c1NC(=O)CCN1CCN(C2CCCCC2)CC1, the inhibition is reported as 3.6% (inactive). In the case of N#CC1=C(N)Oc2n[nH]c(-c3cccs3)c2C1C1C=CCCC1 (stereo unspecified), the inhibition is reported as 2.1% (inactive). In the case of COc1cc(C(=O)O/N=C2\C=CC(=O)C(C)=C2)cc(OC)c1OC, the inhibition is reported as 50.7% (active). For O=C1NC2=C(CCc3ccccc32)C(c2ccccc2)N1 (stereo unspecified), the inhibition was -24.4% (inactive). With NNC(=O)c1sc2cc(C(F)(F)F)cnc2c1-c1cccnc1 the inhibition was 3.5% (inactive). With CCOC(=O)c1sc(N/N=C/c2ccccc2)nc1C the inhibition was 60.3% (active). O=C(/C=C/c1ccccc1)Nc1cccc(S(=O)(=O)Nc2ccccc2F)c1 was tested, and the inhibition was 66.1% (active). In the case of Oc1ccc(C=Nc2ccc3ncccc3c2)c(O)c1, the inhibition is reported as 68.4% (active).
